In PubChem BioAssay (NCI):
Compounds without any hit were thinned out: in the full panel of roughly 83,000, 20% have a hit.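 Single-concentration screen, 48 h exposure, 96-well plates. Endpoint: percent growth. Below 10 = active.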 A number with no mark means an inactive call. Calls of active or inactive are those of the source.

Tested on: HL-60(TB) leukemia
Experiment: NCI-60 one-dose screen, 48 h (100 = growth as untreated, 0 = no growth, -100 = all killed)
Details: 10 µM unless noted

## N#Cc1nc(-c2ccccc2)oc1S(=O)(=O)N1CCN(c2ccccc2)CC1
  growth: 75.6%

## O=C1C(N2CCOCC2)=C(I)C(=O)c2ncccc21
  growth: 80.9%

## Nc1c(C(=O)Nc2cccc3ccccc23)sc2nc3c(cc12)CCCCC3
  growth: -25.9% (active)

## O=C1N/C(=C\c2ccccc2)c2ncccc21
  growth: 117%

## Brc1ccc(Oc2ccc(Nc3ncnc4onc(-c5ccccc5)c34)cc2)cc1
  growth: 101%

## O=C(/C=C/c1cccc(Cl)c1)c1cccc(OCCCOc2cccc(C(=O)/C=C/c3cccc(Cl)c3)c2)c1
  growth: 93.1%

## CCCCCCCCCc1cc(CN2CCCCC2)c(O)c(CN2CCCCC2)c1
  growth: 60.7%

## CCCCC/C(=C\c1ccccc1)C1OC(C)C(C)O1 (centres undefined)
  growth: 115%

## ClC1=C(Cl)C(=C2C(Cl)=C(Cl)C(Cl)=C2Cl)C(Cl)=C1Cl
  growth: 77.7%

## C[C@H](Oc1cc(-c2cnn(C3CCNCC3)c2)cnc1N)c1c(Cl)ccc(F)c1Cl
  growth: 58.3%

## Cc1ccc(C)c2c1C(O)(C#Cc1ccccc1)c1ccccc1C2(O)C#Cc1ccccc1 (centres undefined)
  growth: 35.6%

## CC(=O)CC(=O)N(C)C
  growth: 114%

## Cc1ccc2cc3c(NC(=O)c4cccnc4)nn(C)c3nc2c1
  growth: 87.8%

## O=C(c1ccc(Cl)cc1)c1ccc(Cl)cc1
  growth: 113%

## S=c1nc(CS)[nH]c2ccccc12
  growth: 101%

## COc1ccccc1Nc1nnc(COc2ccc(CNC(=O)CCCC/C=C/C(C)C)cc2OC)o1
  growth: 81.1%

## CCN1CCN(c2nc(NCCCNc3ccnc4cc(Cl)ccc34)c3ccccc3n2)CC1
  growth: -51.4% (active)

## Cc1cc(=O)[nH]c(NN=C2CCCC2)n1
  growth: 94.6%

## CNC(=O)c1cccc(Cn2nc(C)c(NC(=O)c3ccc(COc4ccc(C(F)(F)F)cc4C)cc3)c2C)n1
  growth: 36.7%

## CN(CCCCCl)P(=O)(OCc1ccc([N+](=O)[O-])o1)C(F)(F)c1ccc(CC(=O)NC[C@@H](O)/C=C\[C@@H](O)[C@H](CO)Cc2ccccc2)cc1 (some centres undefined)
  growth: 80.3%

## CNCCNc1nc2ccccc2c2c(=O)c3cc(OC)ccc3sc12
  growth: -52.9% (active)

## S=C(SSC(=S)N(c1ccccc1)c1ccccc1)N(c1ccccc1)c1ccccc1
  growth: 85.1%

## COc1ccc(-c2csc(NC(=O)CSc3nc(C)cc(=O)[nH]3)n2)cc1
  growth: 106%

## O=C1Nc2c(ccc(Cl)c2Cl)/C1=C\c1cc(C(F)(F)F)cc(C(F)(F)F)c1
  growth: -29.3% (active)

## Cc1ccc2nc(Cl)c(-c3nc4ccccc4o3)cc2c1
  growth: 94.4%

## Cc1cc(-c2ccccc2)cc(C)n1
  growth: 104%

## O=C(N/N=C\c1cc(Br)ccc1O)c1ccncc1
  growth: -27.5% (active)

## COC(=O)[C@]12CC[C@@H](C)[C@H](C)[C@@H]1C1=CC[C@@H]3[C@@]4(C)C[C@@H](OC(C)=O)[C@H](O)[C@@](C)(COC(C)=O)[C@@H]4[C@H](O)C[C@@]3(C)[C@]1(C)CC2
  growth: -41.6% (active)

## COc1cc(OC)c2c(c1Cl)O[C@]1(C2=O)C(OCc2ccccc2)=CC(=O)C[C@H]1C
  growth: -12% (active)

## COc1ccc(N(Cc2cc(OC)c(OC)c(OC)c2)C2OC(=O)c3ccccc32)cc1 (centres undefined)
  growth: 2.92% (active)

## CCCCn1c(-c2ccc(C(=O)O/N=C(\N)c3ccc(OC)cc3)cc2)nc(-c2ccccc2)c1-c1ccccc1
  growth: -62.5% (active)

## CCCCCN1C=C/C(=C\C(=O)n2ccc3ccccc32)c2ccccc21
  growth: 103%

## N#Cc1c(NC(=O)c2ccco2)[n+]([O-])c2cc(Cl)c(Cl)cc2[n+]1[O-]
  growth: 91.8%

## Cc1ccc(/C=C/C(=O)c2ccc(-n3cc(CN4CCN(c5cc6c(cc5F)c(=O)c(C(=O)O)cn6C5CC5)CC4)nn3)cc2)cc1
  growth: 98.8%

## ON=C(C1CCCCC1)C1CCCCC1
  growth: 96.7%

## COc1ccc(-c2nnc(-c3ccc4c(c3)nc(-c3ccccc3)n4C3CCCCC3)o2)cc1
  growth: 17.2%

## COc1ccc(-c2nn3c(-c4cc(F)c(Cl)cc4Cl)nnc3s2)cc1
  growth: -1.09% (active)

## Cn1cc(-c2nn3cc(-c4ccccc4)nc3s2)c2ccccc21
  growth: 84.8%

## CCc1ccc(CCC(=O)Nc2ncc(Cc3ccccc3)s2)o1
  growth: -40% (active)
